Screen size: about 69,000 compounds; about 8,600 (12%) showed an effect of 50% or more. This is one part of a sample in which strong results are shown more often than they occur.
system: Plasmodium berghei; experiment: Screen against P. berghei liver stage (PbLuc), transformed with Luciferase, at 10uM; type: functional, HepG2; settings: tested at 10 uM

SMILES | INHIBITION [%]
Cc1cc(C)n(C2CCCN(C(=O)c3cc(C4CC4)on3)C2)n1 (stereo not drawn) | 14.4
COC(=O)c1cc(C(=O)N2CCN(C)CC2)n(-c2ccccc2)n1 | 30.2
O=C(c1cscn1)N1CCc2ncnc(-c3cccnc3)c2CC1 | 23.6
Cc1cnc(C)c(N2CCN(Cc3ccc(-c4cc[nH]n4)o3)CC2)n1 | -7.48
COc1ccccc1CN(C)C(=O)CN1C(=O)OC[C@@H]1c1ccccc1 | 28.5
Cc1cccc(CCC(=O)N2CCOCC2c2c(C)n[nH]c2C)c1 (stereo not drawn) | -2.53
CCOCCN1CCC(c2cncc(C)n2)CC1 | 10.155
CC(CNC(=O)N1CCSCC1)Cc1cccs1 (stereo not drawn) | -18.2
CC(=O)NCCc1cc(N2CCN(C(C)=O)CC2)nc(C2CC2)n1 | 43.8
CNS(=O)(=O)c1cccc(CNc2cc(C(F)(F)F)ccn2)c1 | 45.4
COc1cc(CNc2nc(N3CCOCC3)ns2)cc(OC)c1OC | 8.05
CS(=O)(=O)N1CC[C@@H]2[C@@H]1CCN2Cc1ccc2c(c1)OCO2 | 7.5
CC(=O)N1CCCN(Cc2csc(-c3ncccn3)n2)CC1 | 30.8
O=C(c1c[nH]c(=O)[nH]c1=O)N1CCCC(c2nccn2CC2CCC2)C1 (stereo not drawn) | 22
Cc1cnn(CC2CN(Cc3nc4ccccc4o3)CCO2)c1 (stereo not drawn) | -61.4
O=C(NCc1cncc2c1CCN(Cc1cccs1)C2)C1CC1 | 9.67
O=C(c1ccccn1)N1CCC2(COc3ncccc3S(=O)(=O)N2)C1 (stereo not drawn) | 67.3
Cc1nc(C)c(CN2CCOC[C@H](Oc3ccc(S(C)(=O)=O)cc3)C2)s1 | 26.4
CC(C)NC(=O)NCc1cc(-c2cccc(Cl)c2)nn1C | 13
O=C(NS(=O)(=O)c1ccc(Cl)cc1F)c1cccc2c1OCCO2 | 50
Cc1cc(F)ccc1N1CCC(N2C[C@@H](C)[C@@](C)(O)C2)CC1 | 54.4
CN(CC(=O)NCC(=O)Nc1ccc(F)cc1)Cc1cccs1 | 5.87
CC(=O)N1N=C(c2ccco2)OC1C(=O)NCCc1ccc(F)cc1 (stereo not drawn) | -50.8
NC(=O)CCN(C(=O)c1cccc2c1OCO2)c1ccccc1 | 51.5
CCN1CCN(C)C2(CCN(C(=O)CC(F)(F)F)CC2)C1=O | 71.3
CN(Cc1ccco1)Cc1ccccc1CNC(=O)c1cc[nH]n1 | 30.1

SMILES | INHIBITION [%]
CN1CC[C@@H]2[C@@H]1CCN2Cc1ccc2c(c1)OCO2 | 35.8
CC(C)C(=O)NCCc1nc(-c2ccncc2)n[nH]1 | 28.2
Cn1ncc2c(=O)[nH]c(CN(Cc3ccco3)C3CC3)nc21 | 47
N#Cc1c[nH]nc1NCc1ccc2c(c1)OCO2 | -5.51
COC1CCN(C(=O)Cc2csc(-c3ccccc3)n2)CC1 | -55.9
Cc1cnc(N2CCCn3c(nnc3CN(C)C(C)C)C2)nc1 | -19.2
NCC1(c2cccc(C(F)(F)F)c2)CCOCC1 | 8.47
CN1CCN(c2cc(CNC(=O)c3cnccn3)ccn2)CC1 | 35.3
CC(C)NC(=O)N1CCN(CC2CC2)CC2(CC(=O)N(C)C2)C1 (stereo not drawn) | 79.5
COc1c(C2CCCN2Cc2nnc(C3CC3)n2C)c(C)nn1C (stereo not drawn) | 5.94
O=C(CN1CCC(c2ccnn2CCO)CC1)NCC1CCCCC1 | -17.6
Cc1nc(CSCCC(=O)NCCNC(=O)OC(C)(C)C)cs1 | -30.7
O=C1CCC2(CCCO2)CCN1Cc1noc(C2CCCC2)n1 (stereo not drawn) | 26.7
CN(C)CC(=O)N1CCc2onc(Cn3cccn3)c2C1 | 33.4
CCNC(=O)N1CCC(c2ccccc2)C1 (stereo not drawn) | -31
COc1ccc(OC)c(CNCc2ccnc(N3CCOCC3)c2)c1 | -2.53
CN(C(=O)Cc1ccc(NC(=O)NC2CCC2)cc1)c1ccccc1 | 55.3
Cc1cnc(CN(C)C2CCN(Cc3sc(C)nc3C)C2)o1 (stereo not drawn) | 21.6
NC(=O)C1CCN(C(=O)c2cc(S(=O)(=O)N3CCCCC3)cs2)CC1 | 56.3
CN(C)c1ncccc1CNS(=O)(=O)c1cc(F)cc(F)c1 | -10.1
CN(C)CCN1CCC2(CCN(C(=O)c3cccc(F)c3)CC2)C1=O | 0.112
Cn1cc(CNC2CC3(CCN(S(C)(=O)=O)CC3)c3ccccc32)cn1 (stereo not drawn) | 44.8
Cc1ccc(CN2CCC3(CC(=O)N(c4ccc5c(c4)OCO5)C3)C2)o1 (stereo not drawn) | 69.5
O=C(NCC1CC1)C1CN(Cc2ccncc2)Cc2ccnn2C1 (stereo not drawn) | -2.35
Cn1cnc2c(-c3cccnc3)nc(C3CCNCC3)cc21 | 48.4
CC1CN(C)CCN1CC(=O)NCCOc1ccc2c(c1)OCO2 (stereo not drawn) | 18.7

SMILES | INHIBITION [%]
CC(=O)N(Cc1ncc(C)o1)C1CCN(Cc2sc(C)nc2C)C1 (stereo not drawn) | -2.19
Cc1ccc2c(n1)N(CC1CC1)CCN(C(=O)NC1CC1)C2 | 30.3
O=C1CN(S(=O)(=O)c2ccc(F)cc2)CC(O)CN1CC1CC1 (stereo not drawn) | 4.07
CO[C@@H]1CC[C@H]2[C@H]1OCCN2C(=O)C1CCOCC1 | 33
Cc1ccc(N2CC3(CCN(Cc4nccn4C)C3)CC2=O)s1 (stereo not drawn) | 15.9
COc1ccnc(NC2CCN(CC(=O)Nc3ccccc3)CC2)n1 | 60.8
Cc1nn(C)c(N(C)C)c1CNCc1ccnc(N2CCCCC2)c1 | -56.7
O=C(NCCN1CCCC1)c1ccc2c(-c3nccs3)noc2c1 | 28.2
Cc1nc(CCN2CCCCC2)n(-c2ccc(F)cc2)n1 | -8.19
CCOC1CCN(CCc2nc(-c3cccc(Cl)c3)no2)CC1 | 46.3
CC(=O)N(Cc1ncc(C)o1)C1CCN(Cc2cc(C)on2)C1 (stereo not drawn) | -16
CC(C)=CCN1CCC(c2nnc(CN3CCN(C)CC3)n2C)CC1 | 25.4
c1cnc(NCC2Cn3nnc(-c4ccsc4)c3CO2)nc1 (stereo not drawn) | 45.1
CCNc1cc2c(nn1)CCN(C(=O)c1nccnc1N)C2 | 23.5
O=C(COc1ccc(Cl)cc1)Nc1cnc(N2CCOCC2)nc1 | 52.7
COCCO[C@@H]1CCN(Cc2csc(C)n2)[C@H]1Cc1ccccc1 | 18.1
O=C(C1CCOCC1)N1C[C@@H]2[C@@H](C1)OCC(=O)N2CC1CC1 | 7.96
COCCN1CCCC2(CCN(c3cc(C)c(C#N)c(C)n3)C2)C1=O (stereo not drawn) | -8.25
O=C([C@@H]1COC[C@H]2CN(C3CCCC3)C[C@H]21)N1CCCO1 | 35.4
Cc1ccc(N2CCCN(C(=O)CCc3ccsc3)CC2)nn1 | 1.04
O=C(NCC(F)(F)F)C1CSCN1S(=O)(=O)c1ccccc1F (stereo not drawn) | 52.3
Nc1nc(N2CCCCC2)ncc1C(=O)NCc1ccc(F)c(Cl)c1 | 26.4
Cc1nc(CNC(=O)N(C)Cc2cnn(C)c2)cs1 | 15.05
COc1ncccc1CN1CCC2(CCCN2S(C)(=O)=O)CC1 | 45.2
Cc1cc(N2CCCC(N(C)C)C2)n2nc(C)cc2n1 (stereo not drawn) | -1.16
O=C1NC2(Cc3ccccc31)CN(CC1CCNCC1)C2 | 26.7

SMILES | INHIBITION [%]
Cc1occc1CN(C)C(=O)Nc1ccc(=O)n(C)c1 | 44.3
CCC(CC)CS(=O)(=O)NC(=O)C1CCC1 | 7.49
O=C(Cc1ccccc1)NCc1ccc(-c2ccccc2C(=O)O)cn1 | 50.3
O=C1C[C@H]2[C@@H](CCN2C(=O)c2ccoc2)N1CCN1CCOCC1 | -6.23
CNc1cc(N2CCCC2CNCc2cnc(C)s2)ncn1 (stereo not drawn) | 7.61
O=C(NCCN1CCOCC1)c1nc(-c2ccc3[nH]ccc3c2)no1 | -50.8
Cc1ccc(Br)c(S(=O)(=O)NCc2ccnn2C)c1 | -24.4
CCn1nc(C)cc1S(=O)(=O)N1CCC2(CCCN(C(C)C)C2=O)C1 (stereo not drawn) | 58.6
Cc1ncsc1C(=O)N(C)Cc1cccnc1 | -4.865
COc1ncccc1CNc1snc(Cl)c1C#N | 54.3
CN(C)[C@@H]1CCN(C(=O)c2cccn2C)[C@H]1Cc1cnn(C)c1 | 57.9
Cc1noc(C)c1CN1CCO[C@H]2CN(Cc3nccn3C)C[C@H]21 | 0.72
COCc1ccc(C(=O)N2CCC(c3cc4nccnc4[nH]3)CC2)cc1 | 66.5
COc1ccc([C@@H]2CN(C(=O)c3cscn3)C[C@H]2C(=O)O)cc1 | -9.32
COCc1nc(C2CC2)nn1-c1cc(Cl)ccc1OC | 51.1
COCCO[C@H]1CCN(C(=O)c2ccsc2)[C@H]1Cc1cnn(C)c1 | -17.9
C1CC(c2noc(C3CC3)n2)N(Cc2nc(C3CC3)no2)C1 (stereo not drawn) | 2.3
CN1CCN(C(=O)N2CCC3(CCCN(C4CCOCC4)C3=O)C2)CC1 (stereo not drawn) | -1.15
O=C(CC1CC1)N1C[C@@H]2CCN(c3cnccn3)C[C@@H]2C1 | 15.7
CCN(CC)c1ccc(C(=O)N2CCCC2Cn2cc(C)cn2)cn1 (stereo not drawn) | -4.75
CCCN1CC[C@@H]2OC[C@H](C(=O)Nc3cccnc3)C[C@@H]2C1 | 59.9
O=C(O)C1(n2ccc(-c3ccco3)n2)CCN(Cc2ccccn2)CC1 | 4.1
Cc1cnc(C(=O)N2CCc3ncnc(-c4cnn(C)c4)c3CC2)cn1 | -3.33
Cc1nnc(CN(C)Cc2ccc(C(=O)Nc3sccc3C#N)cc2)o1 | 15.9
Cn1c(CN2CCCC2)nnc1C1CCCN(C(=O)CN2CCCC2)C1 (stereo not drawn) | 21.2
